Data published in PubChem BioAssay (NCI).
Compounds without any hit were thinned out: in the full panel of roughly 79,000, 15% have a hit. Active and inactive are the calls of the source. Rule as the data show it: active = growth inhibition above about 70%; inactive = the rest.

Assay: NCI Yeast Anticancer Drug Screen. Data for the sgs1 mgt1 strain (AID 161);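 also: 0% = growth of cultures given vehicle only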
Details: S. cerevisiae sgs1 mgt1 strain, at 5.0 µM (retest, dose inferred, filed as 0.5), stronger effect = higher value
Summary of the method: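 Genetically altered yeast, compound exposure, growth inhibition relative to vehicle.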
With `O=C1C(=O)C(CCCO)(CCCO)CCCCCCCCC1(CCCO)CCCO` the growth inhibition was 5% (inactive). In the case of `CC(C)(C)C(=O)CC(=O)C(F)(F)C(F)(F)C(F)(F)F.CC(C)(C)C(=O)CC(=O)C(F)(F)C(F)(F)C(F)(F)F.CC(C)(C)C(=O)CC(=O)C(F)(F)C(F)(F)C(F)(F)F.[Er]`, the growth inhibition is reported as 43% (inactive). For `CCCCC(CC)COC(=O)c1cc2ccccc2oc1=O` (stereo not given), the growth inhibition was 3% (inactive). For `Nc1ccc(-c2nc3ccccc3s2)cc1I`, the growth inhibition was 44% (inactive). For `CN1CCC(CCC(=O)OC(C)(C)C)(CN2c3ccccc3Sc3ccccc32)C1` (stereo not given), the growth inhibition was -12% (inactive). With `COc1cc(C(=O)C=[N+]=[N-])c([N+](=O)[O-])c(OC)c1OC` the growth inhibition was 19% (inactive). With `COc1ccc(-n2cc(-c3ccc(Cl)cc3)c3c(N)ncnc32)cc1` the growth inhibition was 63% (inactive). For `COc1ccccc1/C=C1\SC(=S)N(/C=C2\C(=O)Oc3ccccc3C2=O)C1=O`, the growth inhibition was 8% (inactive). For `F[Si](c1ccccc1)(c1ccccc1)c1ccccc1`, the growth inhibition was 8% (inactive). In the case of `Cc1c2ccnc(-c3ccc(F)cc3)c2cc2c1[nH]c1ccccc12`, the growth inhibition is reported as -26% (inactive). With `CCN(CC)CCNc1c(OC)cc(C)c2sc3ccccc3c(=O)c12` the growth inhibition was 0% (inactive). With `O=c1cccc(C2CCc3cc(O)ccc3C2)[nH]1` (stereo not given) the growth inhibition was -3% (inactive). With `O/N=C1\c2ccccc2-c2ccc(Cl)cc21` the growth inhibition was 3% (inactive). In the case of `CCCCN(CCCC)CC(O)c1cc(-c2ccc(Cl)cc2)nc2c(Cl)cccc12` (stereo not given), the growth inhibition is reported as 1% (inactive). For `CN(C)c1ccc(-c2c(C#N)c(S)n(NS(=O)(=O)c3ccccc3)c(=O)c2C#N)cc1`, the growth inhibition was 38% (inactive). For `Clc1ccc2ns[s+]c2c1`, the growth inhibition was 12% (inactive). In the case of `COc1ccc2c(c1)CC/C(=C\c1ccc(OCCN(C)C)cc1)C2=O`, the growth inhibition is reported as 8% (inactive). In the case of `CCCCOC(=O)c1cnc[nH]c1=O`, the growth inhibition is reported as 0% (inactive). With `COC(=O)c1c(C)cccc1C1CN=NC12Cc1ccc(C)c(C)c1C2=O` (stereo not given) the growth inhibition was 13% (inactive). In the case of `CC1CCN(CCOC(=O)C(c2ccccc2)C2C=CCCC2)C1` (stereo not given), the growth inhibition is reported as 8% (inactive). For `CNCC(OB(c1ccccc1)c1ccccc1)c1ccccc1` (stereo not given), the growth inhibition was 1% (inactive). In the case of `O=C1CCC(Cc2ccc(C(F)(F)F)cc2)C(=O)N1` (stereo not given), the growth inhibition is reported as 2% (inactive). With `CC(C)(Br)C(Br)C(=O)C(Br)C(C)(C)Br` (stereo not given) the growth inhibition was -4% (inactive). With `CCCCCCCCN(CCCCCCCC)CC(O)c1cc2c(c3ccccc13)CCCC2` (stereo not given) the growth inhibition was 25% (inactive). For `Brc1ccc(CCNCCN2CCCCC2)cc1`, the growth inhibition was 24% (inactive). In the case of `CC(C)=NNc1ncnc2nc[nH]c12`, the growth inhibition is reported as -4% (inactive). With `CC1=C/C(=C\c2ccc([N+](=O)[O-])o2)C(=O)O1` the growth inhibition was 93% (active). For `CCOC(=O)C(=O)Nc1nc2c(s1)C(=O)c1ccccc1C2=O`, the growth inhibition was 14% (inactive). With `CC1CC2(C)ON=C(c3ccccc3)N2c2ccccc2S1` (stereo not given) the growth inhibition was -24% (inactive). For `N#CC(CC(Br)CBr)(c1ccccc1)c1ccccc1` (stereo not given), the growth inhibition was 11% (inactive). In the case of `Oc1ccc(-c2ccccc2)cc1Cl`, the growth inhibition is reported as -3% (inactive). For `C=CCSc1nc2ccccc2c(=O)n1Cc1ccco1`, the growth inhibition was 33% (inactive). With `CCOC(=O)c1ccc(O)c(OC)c1` the growth inhibition was 3% (inactive). In the case of `O=C(COc1ccc2ccccc2c1)NC1c2ccccc2Oc2ccccc21`, the growth inhibition is reported as 95% (active). For `O=S(=O)(c1ccccc1)n1cc(C[P+](c2ccccc2)(c2ccccc2)c2ccccc2)c2ccccc21`, the growth inhibition was 20% (inactive). With `CC/C(=N\O)c1ccc2cc(Br)c3ccccc3c2c1` the growth inhibition was 10% (inactive). With `CCOC(=O)C(C)(C)Oc1ccc2c(=O)cc(-c3ccccc3)oc2c1` the growth inhibition was -43% (inactive). For `CC(O)c1c2ccccc2cc2ccccc12` (stereo not given), the growth inhibition was 1% (inactive). With `CC(=O)OC1CCC2(C)C(CCC3C4=CCC(C5COC(=O)C5)C4(C)CCC32)C1` (stereo not given) the growth inhibition was -5% (inactive). For `NC(C(=O)O)C1=CCCCCC1` (stereo not given), the growth inhibition was 6% (inactive).

Same assay, conditions: S. cerevisiae sgs1 mgt1 strain, at 50.0 µM (retest, dose inferred, filed as 5.0), stronger effect = higher value
In the case of `O=C1C(=O)C(CCCO)(CCCO)CCCCCCCCC1(CCCO)CCCO`, the growth inhibition is reported as 8% (inactive). With `CC(C)(C)C(=O)CC(=O)C(F)(F)C(F)(F)C(F)(F)F.CC(C)(C)C(=O)CC(=O)C(F)(F)C(F)(F)C(F)(F)F.CC(C)(C)C(=O)CC(=O)C(F)(F)C(F)(F)C(F)(F)F.[Er]` the growth inhibition was 38% (inactive). For `CCCCC(CC)COC(=O)c1cc2ccccc2oc1=O` (stereo not given), the growth inhibition was 21% (inactive). With `Nc1ccc(-c2nc3ccccc3s2)cc1I` the growth inhibition was 88% (active). For `CN1CCC(CCC(=O)OC(C)(C)C)(CN2c3ccccc3Sc3ccccc32)C1` (stereo not given), the growth inhibition was 96% (active). For `COc1cc(C(=O)C=[N+]=[N-])c([N+](=O)[O-])c(OC)c1OC`, the growth inhibition was 92% (active). For `COc1ccc(-n2cc(-c3ccc(Cl)cc3)c3c(N)ncnc32)cc1`, the growth inhibition was 99% (active). For `COc1ccccc1/C=C1\SC(=S)N(/C=C2\C(=O)Oc3ccccc3C2=O)C1=O`, the growth inhibition was 12% (inactive). With `F[Si](c1ccccc1)(c1ccccc1)c1ccccc1` the growth inhibition was 79% (active). In the case of `Cc1c2ccnc(-c3ccc(F)cc3)c2cc2c1[nH]c1ccccc12`, the growth inhibition is reported as 48% (inactive). With `CCN(CC)CCNc1c(OC)cc(C)c2sc3ccccc3c(=O)c12` the growth inhibition was 66% (inactive). With `O=c1cccc(C2CCc3cc(O)ccc3C2)[nH]1` (stereo not given) the growth inhibition was 4% (inactive). In the case of `O/N=C1\c2ccccc2-c2ccc(Cl)cc21`, the growth inhibition is reported as 60% (inactive). With `CCCCN(CCCC)CC(O)c1cc(-c2ccc(Cl)cc2)nc2c(Cl)cccc12` (stereo not given) the growth inhibition was 12% (inactive). For `CN(C)c1ccc(-c2c(C#N)c(S)n(NS(=O)(=O)c3ccccc3)c(=O)c2C#N)cc1`, the growth inhibition was 95% (active). In the case of `Clc1ccc2ns[s+]c2c1`, the growth inhibition is reported as 86% (active). With `COc1ccc2c(c1)CC/C(=C\c1ccc(OCCN(C)C)cc1)C2=O` the growth inhibition was 33% (inactive). With `CCCCOC(=O)c1cnc[nH]c1=O` the growth inhibition was 8% (inactive). For `COC(=O)c1c(C)cccc1C1CN=NC12Cc1ccc(C)c(C)c1C2=O` (stereo not given), the growth inhibition was 56% (inactive). In the case of `CC1CCN(CCOC(=O)C(c2ccccc2)C2C=CCCC2)C1` (stereo not given), the growth inhibition is reported as 77% (active). With `CNCC(OB(c1ccccc1)c1ccccc1)c1ccccc1` (stereo not given) the growth inhibition was 95% (active). In the case of `O=C1CCC(Cc2ccc(C(F)(F)F)cc2)C(=O)N1` (stereo not given), the growth inhibition is reported as 92% (active). With `CC(C)(Br)C(Br)C(=O)C(Br)C(C)(C)Br` (stereo not given) the growth inhibition was 31% (inactive). With `CCCCCCCCN(CCCCCCCC)CC(O)c1cc2c(c3ccccc13)CCCC2` (stereo not given) the growth inhibition was 96% (active). For `Brc1ccc(CCNCCN2CCCCC2)cc1`, the growth inhibition was 68% (inactive). For `CC(C)=NNc1ncnc2nc[nH]c12`, the growth inhibition was -13% (inactive). In the case of `CC1=C/C(=C\c2ccc([N+](=O)[O-])o2)C(=O)O1`, the growth inhibition is reported as 52% (inactive). For `CCOC(=O)C(=O)Nc1nc2c(s1)C(=O)c1ccccc1C2=O`, the growth inhibition was 99% (active). For `CC1CC2(C)ON=C(c3ccccc3)N2c2ccccc2S1` (stereo not given), the growth inhibition was 94% (active). With `N#CC(CC(Br)CBr)(c1ccccc1)c1ccccc1` (stereo not given) the growth inhibition was 29% (inactive). For `Oc1ccc(-c2ccccc2)cc1Cl`, the growth inhibition was 99% (active). With `C=CCSc1nc2ccccc2c(=O)n1Cc1ccco1` the growth inhibition was 59% (inactive). For `CCOC(=O)c1ccc(O)c(OC)c1`, the growth inhibition was 2% (inactive). With `O=C(COc1ccc2ccccc2c1)NC1c2ccccc2Oc2ccccc21` the growth inhibition was 97% (active). In the case of `O=S(=O)(c1ccccc1)n1cc(C[P+](c2ccccc2)(c2ccccc2)c2ccccc2)c2ccccc21`, the growth inhibition is reported as 98% (active). For `CC/C(=N\O)c1ccc2cc(Br)c3ccccc3c2c1`, the growth inhibition was 88% (active). For `CCOC(=O)C(C)(C)Oc1ccc2c(=O)cc(-c3ccccc3)oc2c1`, the growth inhibition was 95% (active). For `CC(O)c1c2ccccc2cc2ccccc12` (stereo not given), the growth inhibition was 72% (active). With `CC(=O)OC1CCC2(C)C(CCC3C4=CCC(C5COC(=O)C5)C4(C)CCC32)C1` (stereo not given) the growth inhibition was 88% (active). With `NC(C(=O)O)C1=CCCCCC1` (stereo not given) the growth inhibition was -1% (inactive).
